This note sets out measurements from PubChem BioAssay (NCATS).

Experiment [1] has as its target Alpha-galactosidase A (Homo sapiens) (UniProt P06280). As to the kind of experiment: Counterscreen for Glucocerebrosidase Inhibitors: qHTS Assay for Human alpha-Galactosidase at pH 4.5 (AID 992). Further: 0% is about no effect. The procedure, abridged: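 Concentration-response curves (0.7 nM to 77 uM final) were modeled with the Hill equation to give AC50. Reactions: 2 nM enzyme, 80 uM fluorogenic alpha-galactoside, pH 4.5 citric acid buffer, 20 min, room temperature.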
On the technique in general: Counterscreens check selectivity or assay interference.

Experiment [2] addresses alpha-glucosidase (Oryza sativa, rice) (UniProt Q653V4). In words: Counterscreen for Glucocerebrosidase Inhibitors: qHTS Assay for Rice alpha-Glucosidase at pH 5.0 (AID 997).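 Further: 0% = full activity with enzyme and -100% = basal without enzyme.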 The gist of the method:
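Rice alpha-glucosidase (4 nM final) with 400 uM 4-methylumbelliferyl-alpha-D-glucopyranoside in citrate buffer pH 5.0, 20 min at room temperature, stopped at pH 10; fluorescence 365/440 nm, compounds 0.7 nM–77 uM, AC50 from Hill fits.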

The nature of experiment [3]: qHTS Assay for Lipid Storage Modulators (AID 1519; calls by dose curve; further: potency means the concentration at half of the fitted maximal effect; on activity change, negative = inhibition: on the % scale 0 is the no-effect control and ±100 the full control effect). The conditions noted are these: Drosophila S3 cells, BODIPY lipid droplet/cell ratio, laser cytometry, cells loaded with oleic acid. The procedure, abridged:
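Cells seeded at 5,000 per well were treated with compounds over a concentration series and loaded with oleic acid (400 uM, as added). Lipid droplet fluorescence (488 nm excitation, 500-530 nm channel) was read by laser-scanning cytometry and normalized to 20 uM Triacsin C.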
A general note: qHTS replaces the single test concentration by a dilution series.

For experiment [4], the target named is DNA repair nuclease/redox regulator APEX1 (Homo sapiens) (UniProt P27695). As to the kind of experiment: qHTS Validation Assay for Inhibitors of the Human Apurinic/apyrimidinic Endonuclease 1 (APE1) (AID 1705;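 further: TAMRA fluorescence gain over two minutes as APE1 cuts a quenched THF abasic duplex; on the % scale 0 is the no-effect control and ±100 the full control effect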). The gist of the method:
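Fluorogenic double-stranded THF abasic-site substrate (5'-TAMRA/3'-BHQ-2), 50 nM final. Enzyme preincubated with compound 15 min at room temperature, then substrate added. Kinetic fluorescence (ex 525/em 598 nm) read three times at 60 s intervals; activity taken as third-minus-first read difference.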

Experiment [5] can be described thus: Counterscreen for APE1 Inhibitors: Fluorescent Dye Displacement Validation Assay (AID 1707).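 Further: plate controls were ThO with dsDNA and no compound for no effect and ThO without dsDNA for full effect.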 The gist of the method: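 Assay buffer: Tris-HCl pH7.5 with 50mM NaCl, 2 mM MgCl2, 0.01% Tween-20. Dye 250 nM, duplex 50 nM final. Readout: decrease in ThO endpoint fluorescence, 480 nm excitation, 540 nm emission.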
Experiment [6] has as its target Endonuclease 4 (Escherichia coli (strain K12)) (UniProt P0A6C1). In words: Counterscreen for APE1 Inhibitors: qHTS Validation Assay for Inhibitors of Endonuclease IV (AID 1708). Further: on the % scale 0 is the no-effect control and ±100 the full control effect. The gist of the method: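 Concentration-response counterscreen run identically to the APE1 assay: 15 min room-temperature preincubation of 2 nM enzyme with compound, reaction started with 50 nM quenched abasic DNA, progress taken from kinetic fluorescence.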

The nature of experiment [7]: qHTS for differential inhibitors of proliferation of Plasmodium falciparum line 7G8 (AID 1815).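 Further: parasite growth measured after three days of incubation.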 Further: potency means the concentration at half of the fitted maximal effect.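 On activity change, negative = inhibition: plate controls were vehicle wells for no effect and reference inhibitor wells for full effect.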
Experiment [8] can be described thus: qHTS for differential inhibitors of proliferation of Plasmodium falciparum line GB4 (AID 1816).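 Further: parasite growth measured after 72 h incubation.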 Further: potency means the concentration at half of the fitted maximal effect.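 On activity change, negative = inhibition: 0% = vehicle DMSO and -100% = reference inhibitor.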 The conditions noted are these: Potency: Plasmodium falciparum GB4 proliferation inhibition.
Experiment [9] in a line: qHTS for differential inhibitors of proliferation of Plasmodium falciparum line 3D7 (AID 1876). Further: potency means the concentration at half of the fitted maximal effect.
Experiment [10] is described as follows: Validation of Assay for Modulators of Lamin A Splicing (AID 1459; active means well fitted curve in the direction sought with a large enough effect in the signal ratio; the % refers to the signal ratio;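 further: cells exposed to compound for two days before reading; 0% is about no effect; ratio rise marks activators and ratio drop marks inhibitors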). The gist of the method:
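S3 HeLa stably expressing lamin A-EGFP splicing minigene and DsRed2, 600 cells/well in Opti-MEM with 2% FBS, treated 48 h at 37C; laser-scanning cytometry gives GFP/RFP total intensity ratio; ancitabine positive control, 0.5% DMSO vehicle.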

Setting [11] is: measured here: cell count channel max response.
Setting [12] is: measured here: lipid channel max response.

Values joined by “and” are separate entries in the source; they are usually repeats but may differ in a detail not shown here. Equal values may be shown once. Results filed as inconclusive are left out. Active and inactive are the calls of the source. Unless noted, the call rests on the fitted dose curve; in most records, active means well fitted curve in the direction sought with a large enough effect; inconclusive means small, poorly fitted or top-dose-only effect, or another doubt; inactive means no such curve, though single readings can be large; an effect the other way counts as inactive or inconclusive.

Sequence of DNA repair nuclease/redox regulator APEX1 (Homo sapiens) (P27695 whole entry, looked up): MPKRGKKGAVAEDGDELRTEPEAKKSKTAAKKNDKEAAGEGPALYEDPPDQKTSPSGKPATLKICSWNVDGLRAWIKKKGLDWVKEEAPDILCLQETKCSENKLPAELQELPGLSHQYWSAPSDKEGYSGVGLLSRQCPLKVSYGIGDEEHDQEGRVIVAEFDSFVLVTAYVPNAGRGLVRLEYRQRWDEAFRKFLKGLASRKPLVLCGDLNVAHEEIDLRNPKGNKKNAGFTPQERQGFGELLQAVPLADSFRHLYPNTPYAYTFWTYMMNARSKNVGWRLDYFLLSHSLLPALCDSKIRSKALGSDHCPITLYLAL
Sequence of Alpha-galactosidase A (Homo sapiens) (P06280 whole entry, looked up): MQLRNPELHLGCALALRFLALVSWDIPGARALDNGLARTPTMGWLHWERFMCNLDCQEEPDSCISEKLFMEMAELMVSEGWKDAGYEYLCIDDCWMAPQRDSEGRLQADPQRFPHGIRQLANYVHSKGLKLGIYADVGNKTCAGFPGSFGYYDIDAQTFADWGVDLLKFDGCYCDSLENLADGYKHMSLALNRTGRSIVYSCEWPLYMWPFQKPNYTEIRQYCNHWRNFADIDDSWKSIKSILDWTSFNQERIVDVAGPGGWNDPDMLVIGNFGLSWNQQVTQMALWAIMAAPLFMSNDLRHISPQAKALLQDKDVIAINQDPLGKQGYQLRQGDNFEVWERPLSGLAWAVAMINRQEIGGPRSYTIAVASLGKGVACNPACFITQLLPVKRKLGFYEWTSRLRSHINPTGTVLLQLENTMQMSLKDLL

Regarding `CNCCNS(=O)(=O)c1cccc2cnccc12`, the outcome in [1] and in experiment [2] was inactive. Moreover, the activity change, negative = inhibition in [3] (at 57.5 µM (top of the series)) was 0.292% (inactive). Further, the figures for the max response in experiment [3] (setting [11]) and in experiment [3] (setting [12]) were 5.66% and 5.52%, respectively. The Potency entry in experiment [4], in experiment [5], in [6], in experiment [7], in [8] and in experiment [9] was “inactive” in each case.
Consider `CCC1(O)CC2CN(CCc3c([nH]c4ccccc34)[C@@](C(=O)OC)(c3cc4c(cc3OC)N(C=O)C3[C@]45CCN4CC=C[C@@](CC)([C@@H](OC(C)=O)[C@]3(O)C(=O)OC)[C@H]45)C2)C1` (stereo not given in full), for which the activity change, negative = inhibition in experiment [3] (at 57.5 µM (top of the series)) was 2.35% (inactive). In addition, the max response in experiment [3] (setting [11]) is -1.21%; in [3] (setting [12]), 2.17%. In addition, the Potency result in experiment [4] and in experiment [5] was “inactive” each time. In addition, the Potency was 0.794 µM (active) in experiment [7] and 0.0631 µM (active) in experiment [9].
For the molecule `CN(C)S(=O)(=O)c1ccc2c(c1)/C(=C/c1cc3c([nH]1)CCCC3)C(=O)N2`, the call in experiment [1] and in experiment [2] was inactive. Besides, the Potency in experiment [3] is 28.2 µM (active); in experiment [7], 4.47 µM (active); in experiment [8], 5.01 µM (active); in experiment [9], 3.55 µM (active). In addition, the max response in experiment [3] (setting [11]) was 59.5%; in experiment [3] (setting [12]), -52.8%. In addition, the Potency entry in [4] and in experiment [5] was “inactive” each time.
On to `CCCCCCCCCCCCCCCCCCOC[C@H](COP(=O)([O-])OCC[N+](C)(C)C)OC`, for which the activity change, negative = inhibition in [3] (at 57.5 µM (top of the series)) is 1.74% (inactive). Also, the max response in experiment [3] (setting [11]) was found to be 55.6%; in [3] (setting [12]), 57.7%. The Potency entry in [4], in [5], in [6], in experiment [7], in experiment [8] and in experiment [9] was “inactive” in each case.
Regarding `CC1CNCCN1S(=O)(=O)c1cccc2cnccc12` (stereo not given), the activity change, negative = inhibition in experiment [3] (at 57.5 µM (top of the series)) was -0.941% (inactive). In addition, the max response was 3.07% in experiment [3] (setting [11]) and 3.63% in experiment [3] (setting [12]). The Potency entry in [4], in experiment [5] and in [9] was “inactive” in each case. Besides, the Potency in [8] is 12.6 µM (active).
Turning to `Cc1cccc(C(=O)NCN2CCN(c3ccccc3C#N)CC2)c1`, the call in experiment [1] and in [2] was inactive. Also, the activity change, negative = inhibition in experiment [3] (at 57.5 µM (top of the series)) is 0.112% (inactive). For the same molecule, the max response in experiment [3] (setting [11]) was -23.9%; in experiment [3] (setting [12]), -22.6%. For the same molecule, the Potency entry in [5], in [6], in experiment [7] and in [9] was “inactive” in each case.
Turning to `CC[C@@H]1Cc2cc(O)ccc2C2=C1c1ccc(O)cc1C[C@H]2CC`, the call in experiment [1] and in experiment [2] was inactive. In addition, the activity change, negative = inhibition in [3] (at 57.5 µM (top of the series)) is -3.04% (inactive). Further, the max response is -26.2% in [3] (setting [11]) and -25.3% in [3] (setting [12]). The Potency result in [4] was “inactive”. Moreover, the Potency in experiment [7] was 5.62 µM (active); in [8], 4.47 µM (active); in experiment [9], 11.2 µM (active).
On to `CC#CCOC(=O)c1c(C)nc2sc3c(c2c1N)CCC(O)C3` (stereo not given), for which, in experiment [3] (at 57.5 µM (top of the series)), the activity change, negative = inhibition is -1.83% (inactive). Further, the max response in [3] (setting [11]) turned out to be 5.64%; in experiment [3] (setting [12]), 4.05%. In addition, the Potency result in [4], in experiment [5] and in [6] was “inactive” throughout. Also, in experiment [9], the Potency is 11.2 µM (active).
In the case of `CC(C)NC[C@H](O)COc1cccc2ccccc12`, the activity change, negative = inhibition in experiment [3] (at 57.5 µM (top of the series)) is 8.19% (inactive). Further, the max response in experiment [3] (setting [11]) stood at 19.6%; in [3] (setting [12]), 29.6%.
Take `CN1CCc2cc(Cl)c(O)cc2[C@@H](c2ccccc2)C1`: the activity change, negative = inhibition in experiment [3] (at 57.5 µM (top of the series)) was 0.829% (inactive). The max response in experiment [3] (setting [11]) is 25.8%; in [3] (setting [12]), 26.8%.
On to `N=C(N)SCCc1cnc[nH]1`, for which the call in experiment [1] and in [2] was inactive. The activity change, negative = inhibition in [3] (at 57.5 µM (top of the series)) is 2.03% (inactive). Besides, the max response in [3] (setting [11]) came out at 1.98%; in experiment [3] (setting [12]) it was 5.06%. Further, the Potency result in [5], in experiment [6], in [7], in experiment [8] and in experiment [9] was “inactive” in each case.
`N[C@@H](Cc1c[nH]c2ccccc12)C(=O)O`: the result in experiment [1] and in experiment [2] was inactive. Further, the activity change, negative = inhibition in [3] (at 57.5 µM (top of the series)) is 1.05% (inactive). In addition, the values for the max response in [3] (setting [11]) and in experiment [3] (setting [12]) were 61.2% and 63.3%, respectively. The Potency result in experiment [4], in [5] and in experiment [6] was “inactive” each time. Further, the Potency in experiment [7] is 11.2 µM (active).
Regarding `CC(C)NC[C@H](O)COc1ccc(CC(N)=O)cc1`, the result in experiment [1] and in [2] was inactive. In addition, the activity change, negative = inhibition in experiment [3] (at 25.7 µM (top of the series)) is -3.22% (inactive) and -3.29% (inactive); in experiment [3] (at 57.5 µM (top of the series)), 0.49% (inactive) and -5.77% (inactive). Further, the max response in [3] (setting [11]) is -3.12% [middle of 4 runs]; in experiment [3] (setting [12]) it was -2.86% [middle of 4 runs]. Further, the Potency entry in [5], in experiment [7], in experiment [8] and in [9] was “inactive” in each case.
Regarding `CNC(=O)c1cc2c(cn1)[nH]c1ccccc12`, the call in experiment [1], in experiment [2] and in experiment [10] was inactive. For the same molecule, in [5], the Potency entry was “inactive”. The Potency in experiment [7] is 12.6 µM (active).
In the case of `OC1(c2ccc(Cl)cc2)CCN(Cc2c[nH]c3ccccc23)CC1`, the molecule was classed as inactive in experiment [1], in experiment [2] and in experiment [10]. For the same molecule, in experiment [5], the Potency entry is “inactive”.
For `CC(=O)N[C@@H](Cc1c[nH]c2ccccc12)C(=O)OCc1cc(C(F)(F)F)cc(C(F)(F)F)c1`, the outcome in experiment [1] and in experiment [2] was inactive. In addition, in [3] (at 57.5 µM (top of the series)), the activity change, negative = inhibition was -1.99% (inactive). Moreover, the max response in [3] (setting [11]) is -16.3%; in [3] (setting [12]) it was -17.3%. Further, the Potency result in experiment [8] and in [9] was “inactive” throughout.
